Experimental data as given in paper PMC7826789 (International Journal of Molecular Sciences, 2021).

Tests used:
Conditions in all cases: Compound Concentration (nM):1000
MAST1 = test system: MAST1
MEK1 = test system: T1, MEK1
T1 construct: gene MAP2K1

MEK2 = test system: T2, MEK2
T2 construct: gene MAP2K2

MEK3 = test system: T3, MEK3
T3 construct: gene MAP2K3

MEK4 = test system: T4, MEK4
T4 construct: gene MAP2K4

MEK5 = test system: T5, MEK5
T5 construct: gene MAP2K5

MEK6 = test system: T6, MEK6
T6 construct: gene MAP2K6

MELK = test system: MELK
MERTK = test system: MERTK
MET(M1250T) = test system: MET(M1250T)
MET(Y1235D) = test system: MET(Y1235D)
MET = test system: MET
MINK = test system: T7, MINK
T7 construct: gene MINK1

MKK7 = test system: T8, MKK7
T8 construct: gene MAP2K7

MKNK1 = test system: MKNK1
MKNK2 = test system: MKNK2
MLCK = test system: T9, MLCK
T9 construct: gene MYLK3

MLK1 = test system: T10, MLK1
T10 construct: gene MAP3K9

MLK2 = test system: T11, MLK2
T11 construct: gene MAP3K10

MLK3 = test system: T12, MLK3
T12 construct: gene MAP3K11
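Also: KINOMEscan scanMAX binding as percent activity remaining versus control; lower means stronger binding.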

Compound | Percent Control (MAST1) [%] | Percent Control (MEK1) [%] | Percent Control (MEK2) [%] | Percent Control (MEK3) [%] | Percent Control (MEK4) [%] | Percent Control (MEK5) [%] | Percent Control (MEK6) [%] | Percent Control (MELK) [%] | Percent Control (MERTK) [%] | Percent Control (MET(M1250T)) [%] | Percent Control (MET(Y1235D)) [%] | Percent Control (MET) [%] | Percent Control (MINK) [%] | Percent Control (MKK7) [%] | Percent Control (MKNK1) [%] | Percent Control (MKNK2) [%] | Percent Control (MLCK) [%] | Percent Control (MLK1) [%] | Percent Control (MLK2) [%] | Percent Control (MLK3) [%]
COc1ccc(COc2ccc(Cc3cnc(N)nc3N)cc2OC)cc1 [GW632580X] | 93 | 90 | 90 | 93 | 100 | 97 | 100 | 100 | 100 | 100 | 100 | 95 | 85 | 80 | 76 | 100 | 100 | 85 | 53 | 90
CN(C)c1cc2c(Nc3ccc4c(cnn4Cc4ccccc4)c3)ncnc2cn1 [GW282974X] | 77 | 48 | 50 | 83 | 89 | 0 | 84 | 90 | 96 | 75 | 100 | 94 | 100 | 95 | 74 |  | 98 | 89 | 95 | 100
COc1cc(C=NNc2ncnc3c2cnn3-c2ccccc2)ccc1O [GW513184X] | 83 | 76 | 82 | 100 | 100 | 4.6 | 100 | 93 | 93 | 21 | 57 | 36 | 48 | 100 | 100 | 50 | 98 | 48 | 83 | 50
COc1cccc(-n2ncc3c(N/N=C/c4ccncc4)ncnc32)c1 [GW784752X] | 76 | 98 | 96 | 79 | 97 | 2.3 | 87 | 100 | 86 | 46 | 94 | 91 | 67 | 100 | 47 | 59 | 98 | 100 | 73 | 100
CC1=C(C(=O)Nc2ccc3[nH]ncc3c2)C(c2ccc(Cl)c(Cl)c2)CC(=O)N1 (stereo not shown) [GSK299115A] | 72 | 73 | 69 | 77 | 89 | 79 | 84 | 88 | 100 | 95 | 97 | 97 | 69 | 90 | 81 | 66 | 99 | 70 | 86 | 97
Nc1ncnc2occ(-c3ccc(NC(=O)Nc4cc(C(F)(F)F)ccc4F)cc3)c12 [GW770249X] | 100 | 98 | 100 | 100 | 100 | 21 | 100 | 53 | 1.4 | 49 | 60 | 89 | 52 | 100 | 55 | 3.9 | 88 | 66 | 18 | 54
CCc1ccc(Oc2nccc(-c3c(-c4ccc(F)cc4)ncn3C3CCNCC3)n2)cc1 [SB-242719] | 81 | 93 | 91 | 78 | 100 | 100 | 100 | 88 | 100 | 100 | 100 | 93 | 36 | 90 | 83 | 100 | 76 | 85 | 100 | 71
NS(=O)(=O)c1ccc(N/N=C2\C(=O)Nc3ccc(C(=O)NCCc4c[nH]cn4)cc32)cc1 [GW300660X] | 100 | 93 | 90 | 39 | 100 | 39 | 96 | 15 | 100 | 100 | 100 | 100 | 43 | 100 | 100 | 100 | 100 | 100 | 100 | 100
CCS(=O)(=O)c1ccc(OC)c(Nc2ncc(-c3cccc(OC)c3)o2)c1 [GW580509X] | 93 | 100 | 100 | 78 | 100 | 4.6 | 92 | 100 | 72 | 100 | 100 | 100 | 70 | 100 | 100 | 94 | 100 | 100 | 100 | 96
CN1CCN(C(=O)c2ccc(NC(=O)Nc3ccc(N(C)c4ccnc(Nc5ccc(CS(C)(=O)=O)cc5)n4)cc3)cc2)CC1.Cl [GW830263A] | 61 | 33 | 40 | 14 | 6 | 0.1 | 82 | 81 | 56 | 2.2 | 4.4 | 8.8 | 18 | 95 | 65 | 4.2 | 86 | 86 | 82 | 91
